Laboratory results taken from ChEMBL document CHEMBL1201862, “PubChem BioAssay data set” (2004).
Screen size: about 1,200 compounds; about 140 (12%) were called active. The calls are words filed in the database; no cut-off is given here. Only a selection was taken, and actives are over-represented in it overall.

assay: restoration of mutant CFTR halide transport – FRT cells, YFP quenching, cherry-pick, dose response (AID 743402); type: functional, cell-based

| SMILES | AbsAC35 |
| --- | --- |
| O=C(Nc1ccccc1)N1CCCCN2[C@@H](CO)[C@H](c3ccc(C#Cc4ccccc4)cc3)[C@@H]2C1 | 31.2 µM (active) |
| O=C1NC(=O)C(=Cc2c(Cl)cccc2Cl)C(=O)N1 | 29.4 µM (active) |
